Assay results published in PubChem BioAssay (NCATS).
Inconclusive results are not listed. A call without a number means that no potency is given here. The source made the active and inactive calls. Calls come from the whole dose curve; as a rule, active = well fitted cell-killing curve with a large enough effect; inconclusive = small, poorly fitted or top-dose-only effect, or effect the other way; inactive = no such curve, though single readings can be large or run the other way.

experiment: Quantitative highthroughput screen to assess conditional lethalithy of NOMO1 cells grown in Human Plasma-Like Medium with dialyzed fetal bovine serum (HPLM+ds) (AID 1963878); conditions: NOMO1 AML cells in HPLM+ds, CellTiter-Glo viability, 48 h; series mostly up to 45.8 µM; note: nearly all actives have a fitted effect of over 35% in size
Excerpt: Assay Provider: Jason Cantor Ph.D.
Department of Biochemistry
University of Wisconsin-Madison, Madison, WI, USA
Chemical screening studies have identified drug sensitivities across hundreds of cancer cell lines but most putative therapeutics fail to translate. Discovery and development of drug candidates in models that more accurately reflect nutrient levels in human blood is a major challenge. Here we performed high-throughput screens in conventional versus Human Plasma-Like Medium (HPLM) to identify compounds that were "missed" when screening using the artificial culture condition. Sets of conditional anticancer compounds spanned phases of clinical development and included non-oncology drugs were assessed. […] We also traced conditional phenotypes for several chemotherapeutics to availability of HPLM-specific metabolites and confirmed others for compounds whose reported targets are encoded by nonessential genes. Our findings establish generalizable strategies for exploiting conditional lethality in HPLM to reveal therapeutic candidates and mechanisms of action in cancer cells.
Described herein are the results of each viability screens against three cell lines: NOMO1 (an acute myeloid leukemia cell line); P12-Ichikawa (a T-cell acute lymphoblastic leukemia); and SEM (a B-cell ALL). Each assay was screened using 3 different cell culture media: homemade human plasma-Like medium with 10% dialyzed fetal bovine serum (HPLM+ds); RPMI1640 with 10% untreated FBS and 5mM glucose (RPMI+s); and RPMI1640 with 10% dialyzed fetal bovine serum and 5 mM glucose (RPMI+ds).
PROTOCOL TABLE (as described by Inglese J, Shamu CE and Guy RK. 2007)
SEQUENCE No. (e.g., 1, 2, 3, etc.); […] (e.g., Cells, Incubation, Reagent, etc.); VALUE and DESCRIPTION.
1; Cells; 5 uL; white, solid bottom 1536-well Greiner assay plate.
2; Compounds; 23 nL; Kalypsis pin tool (Wako USA) equipped with a 1536-well pin head to transfer to the assay plates.
3; Incubation; 48 hours; 37C incubation.
4; Reagent; 3 uL; CellTiter Glo (Promega).
5; Incubation; 5 min, room temperature
6; Detection; Luminescence, Viewlux PerkinElmer.
NOTES (numbers refer to Sequence numbers above)
1. Briefly, 5 ul of cell reagent was dispensed using a Multidrop Combi Dispenser. The NOMO1 and SEM cells were plated at 500 cells/well and the P12-Ichikawa line at 1000 cells/well.
2. After seeding the cells, 23 nL of MIPE 4.1 library compounds (in DMSO) were added to each plate using a Kalypsys 1536 Pintool dispenser. Bortezomib at final concentration of […] and DMSO were added to each plate as positive and negative controls respectively. For each screen, MIPE 4.1 compounds were added over an eleven-point concentration range […] in 3-fold dilutions.
3. Each plate was covered with a stainless steel gasketed lid to prevent evaporation and incubated for 48 hour at 37C, 95% relative humidity, and 5% CO2.
4-5. Three microliter CellTilter-GloTM luminescent substrate mix (Promega) reagent was added to the assay plate and incubated at room temperature for 5 min.
6. The luminescence signal was measured using a ViewLux (PerkinElmer) multiplate reader with a 2 second exposure time per plate. Data for each compound were normalized as percent viability such that measurements for DMSO and the empty well controls in each plate were defined as 100% and 0%, respectively.
Potency is the fitted concentration of half-maximal effect.

Structure (SMILES)	Potency
COc1ccc2c(c[n+](C)c3c4cc5c(cc4ccc23)OCO5)c1OC	20900 nM (active)
CC(=O)Nc1ccc(OC[C@](C)(O)C(=O)Nc2ccc([N+](=O)[O-])c(C(F)(F)F)c2)cc1	inactive
Cc1cccc(C)c1NC(=O)CN1CCCC1=O	inactive
Cc1sc2c(c1C)C(c1ccc(Cl)cc1)=N[C@@H](CC(=O)OC(C)(C)C)c1nnc(C)n1-2	418 nM (active)
COC1=C[C@@H]2[C@@H]3Cc4ccc(OC)c(O)c4[C@]2(CCN3C)CC1=O	inactive
O=C(O)c1nn(Cc2ccc(Cl)cc2Cl)c2ccccc12	inactive
Clc1ccccc1C(c1ccccc1)(c1ccccc1)n1cccn1	inactive
O=C1C=CC[C@@H]2[C@H]3CCCN4CCC[C@@H](CN12)[C@@H]34	inactive
CCCC(C)(COC(N)=O)COC(=O)NC(C)C (stereo not given)	inactive
COc1ccc2c(c1)CN(C)CC2c1ccc(Cl)c(Cl)c1 (stereo not given)	3320 nM (active)
Cc1c(N)nc([C@H](CC(N)=O)NC[C@@H](N)C(N)=O)nc1C(=O)N[C@H](C(=O)N[C@@H](C)[C@H](O)[C@@H](C)C(=O)N[C@@H](C(=O)NCCc1nc(-c2nc(C(=O)NCCC[S+](C)C)cs2)cs1)[C@@H](C)O)C(O[C@H]1O[C@H](CO)[C@H](O)[C@@H](O)[C@@H]1O[C@H]1O[C@H](CO)[C@@H](O)[C@H](OC(N)=O)[C@H]1O)c1cnc[nH]1 (stereo not given in full)	935 nM (active)
CC1=C2C[C@@H]3[C@@H](CC=C4C[C@@H](O)CC[C@@]43C)[C@@H]2CC[C@]12O[C@H]1C[C@H](C)CN[C@H]1[C@H]2C	inactive
CC(=Cc1csc(C)n1)[C@@H]1C[C@H]2O[C@@H]2CCC[C@H](C)[C@@H](O)[C@@H](C)C(=O)C(C)(C)[C@@H](O)CC(=O)O1	inactive
CCOc1ccccc1-n1c(C(C)N2CCN(C(=O)COc3ccc(Cl)cc3)CC2)nc2ccccc2c1=O (stereo not given)	741 nM (active)
Oc1ccc2c3c1O[C@H]1c4[nH]c5c(c4C[C@@]4(O)[C@@H](C2)N(CC2CC2)CC[C@]314)C[C@@]1(O)[C@H]2Cc3ccc(O)c4c3[C@@]1(CCN2CC1CC1)[C@H]5O4	inactive
COc1ccc2c(c1OC)CN1CCc3cc4c(cc3C1C2)OCO4 (stereo not given)	1480 nM (active)
O=P1(N(CCCl)CCCl)NCCCO1 (stereo not given)	inactive
O=[N+]([O-])c1ncc[nH]1	inactive
CN1CCN(C(=O)O[C@H]2c3nccnc3C(=O)N2c2ccc(Cl)cn2)CC1	inactive
CC[C@@H]1[C@@H](C)O[C@@](O)([C@@H](C)[C@H](O)[C@H](C)[C@H]2OC(=O)C=CC=C[C@@H](C)[C@@H]([C@@H](C)[C@@H](O)[C@H](C)[C@@]3(O)C[C@H](O[C@H]4C[C@H](O)[C@H](O)[C@H](C)O4)[C@H](CC)[C@@H](C)O3)OC(=O)C=CC=C[C@@H]2C)C[C@H]1O[C@H]1C[C@H](O)[C@H](O)[C@H](C)O1	2960 nM (active)

Structure (SMILES)	Potency
C[C@]12CCC(=O)C(O)=C1CC[C@@H]1[C@H]3CCC(=O)[C@@]3(C)CC[C@@H]12	inactive
CC(C)CC(N(C)C)C1(c2ccc(Cl)cc2)CCC1 (stereo not given)	inactive
CN(C)CCN(C)CCc1ccc(Cl)c(Cl)c1	inactive
c1cc2c(cc1[C@H]1OC[C@H]3[C@H]1CO[C@H]3c1ccc3c(c1)OCO3)OCO2	inactive
CC(O)=C(C#N)C(=O)Nc1cc(Br)ccc1Br	inactive
CNCC(O)c1ccc(O)cc1 (stereo not given)	inactive
C[C@]12CC[C@@H]3c4ccc(OC(=O)N(CCCl)CCCl)cc4CC[C@H]3[C@@H]1CC[C@@H]2OP(=O)(O)O	18700 nM (active)
NCC1(CC(=O)O)CCCCC1	inactive
CC(C)c1cccc(C(C)C)c1O	inactive
O=C(Nc1ccncc1)C(=O)c1cn(Cc2ccc(Cl)cc2)c2ccccc12	59 nM (active)
CCC1(c2ccc(N)cc2)CCC(=O)NC1=O (stereo not given)	inactive
CCOP(=O)(OCC)C(C)NC(=O)N(CCCl)N=O (stereo not given)	inactive
CC(C)N(CCNC(=O)CN1CCCC1=O)C(C)C	inactive
C#C[C@]1(O)C=C[C@@H]2[C@@H]3CCC4=CC(=O)CC[C@@H]4[C@H]3CC[C@@]21CC	inactive
CCc1c(C(=O)C(N)=O)c2c(OCC(=O)O)cccc2n1Cc1ccccc1	inactive
C[C@]12CC[C@H]3[C@@H](CCC4=CC(=O)CC[C@@]43C)[C@H]1CC[C@H]2O	inactive
C[C@](O)(CS(=O)(=O)c1ccc(F)cc1)C(=O)Nc1ccc(C#N)c(C(F)(F)F)c1	inactive
Cc1c(C(=O)Nc2cccc(C(F)(F)F)c2)cc(-c2ccccc2)n1CCCN1CCOCC1	inactive
N=c1c2c(-c3ccccc3)c(-c3ccccc3)n(Cc3ccccc3)c2ncn1C1CCC(O)CC1 (stereo not given)	16600 nM (active)
C[C@@H]1O[C@@H](O[C@@H]2C=C3CC[C@@H]4[C@@H](CC[C@]5(C)[C@H](c6ccc(=O)oc6)CC[C@@]45O)[C@@]3(C)CC2)[C@H](O)[C@H](O)[C@H]1O	33.2 nM (active)
